Measured values taken from PubChem BioAssay AID1069 (NMMLSC, 2008).

experiment: activators of LNCaP cell differentiation, retest, confirmation, side scatter shift, flow cytometry (AID 1069); settings: 4 d, side scatter shift, at 10 µM, stronger effect = higher value;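 also: LNCaP human prostate cancer cells in low-serum medium with charcoal-stripped FBS; percent of cells with raised granularity gated so DMSO controls show 10%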

SMILES	side scatter shift
Cc1ccc2c(c1)-c1c(cnn1CC(=O)Nc1ccccc1N1CCN(C)CC1)CO2	38%
COc1ccc2nc3oc(C(=O)NCc4cccs4)cc3cc2c1	3.9%
COc1ccccc1N1CCN(C(=O)CCn2c(=O)[nH]c3ccsc3c2=O)CC1	1.7%
CN(C)CCCN1c2ccccc2CCc2ccc(Cl)cc21	48.4%
